Data reported in PubChem BioAssay AID1259415 (National Center for Advancing Translational Sciences (NCATS), 2018).
The campaign covered roughly 410,000 compounds. About 18,000 (4.4%) were called active. Inconclusive results (about 7%) are left out. For the sample, actives were picked, then their nearest neighbours and some compounds at random. Unmarked numbers belong to inactive results. Rule as the data show it: active = activity change below about -60%; inconclusive = no clear call, values can overlap the other calls; inactive = above about -39%.

Experiment: qHTS Assay for inhibitors of the human cytomegalovirus (HCMV)
Conditions: HFF cells, HCMV-luciferase reporter, 72 h; at 57.5 µM; stronger effect = lower value
Method in brief: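 Compounds were evaluated in HFFs infected with an HCMV luciferase reporter virus (MOI 1 PFU/cell). Luciferase in lysates collected 72 h post infection served as the replication measure.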
% is scaled to controls: 0 for no effect and ±100 for the full control effect.

Compound | activity change, negative = inhibition
COc1ccc2c(c1)c(N1CCCC1=O)c(C(=O)Nc1ccccc1C(F)(F)F)n2C | -24.2%
CCOC(=O)NN1C(=O)c2ccccc2NC1c1cccc(O)c1 (stereo unspecified) | -96.9% (active)
CCN(CC(=O)Nc1cccc(S(N)(=O)=O)c1)Cc1nc2ccccc2c(=O)[nH]1 | -27.6%
Cc1ccc(OCC(=O)OCc2cc(=O)n3nc(C4CC4)sc3n2)cc1 | -34%
Cn1c2ccccc2c2cc(/C=C(\NC(=O)c3ccccc3)C(=O)NCC(=O)O)ccc21 | -0.653%
Cc1ccc(C)c(N2CCN(CCCNC(=O)Nc3ccc(Cl)cc3)CC2)c1 | -76.9% (active)
Cc1cccc(N2CCN(C(=O)c3cc4c(=O)oc5ccccc5c4s3)CC2C)c1 (stereo unspecified) | 1.15%
Cc1c2cnn(-c3ccccc3)c(=O)c2c(C)n1C(C)C(=O)Nc1ccc(Br)cc1F (stereo unspecified) | -30.3%
Cc1ccccc1CNC(=O)c1ccc(NC(=O)N2CCCCc3ccccc32)cc1 | -4.65%
CCOC(=O)c1cnc2c(C)cc(Cl)cc2c1NCCc1ccc(OC)c(OC)c1 | -5.49%
CN(Cc1cccc2ncccc12)C(=O)CC1C(=O)NCCN1Cc1ccc(F)cc1 (stereo unspecified) | -30.9%
Cc1ccccc1OCCOc1ccc([N+](=O)[O-])cc1/C=N/n1cnnc1 | -98.2% (active)
Cc1ccc(C(O)P(=O)(OC(C)C)c2ccc(N(C)C)cc2)cc1 (stereo unspecified) | 15.1%
CC1CCN(C(=O)c2ccc3c(c2)NC(=O)CN3)CC1 | -12.7%
O=C(O)c1ccc(Cn2c(SCc3ccc(F)cc3)nc3ccncc32)cc1 | 0.974%
CCn1c2c(c(=O)n3ncc(C(=O)N4CCN(c5ccccc5)CC4)c13)CN(Cc1ccc(OC)cc1)CC2 | 17.6%
CCC(=O)N1CCN(c2ccccc2NC(=O)COc2cccc(C)c2C)CC1 | -63.8% (active)
O=[N+]([O-])c1cc(-c2nc(-c3ccccc3)no2)ccc1NCc1ccco1 | 82.5%
COc1cccc(N2CCN(C(=O)CCCCCn3c(=O)[nH]c4ccccc4c3=O)CC2)c1 | -7.41%
Fc1ccc(-c2nn(-c3ccccc3Cl)c3c2cnc2ccccc23)cc1 | -6.36%
CC(=O)OC[C@@H]1CN(Cc2ccccc2)C[C@H](n2cnc3c(NCc4ccco4)ncnc32)O1 | -0.673%
CC(NC(=O)c1cccc(S(=O)(=O)N2CCc3ccccc3C2)c1)c1ccco1 (stereo unspecified) | -21.6%

Compound | activity change, negative = inhibition
COc1ccccc1CNC(=O)C(Cc1ccccc1)NS(=O)(=O)c1ccc2c(c1)oc(=O)n2C (stereo unspecified) | 5.72%
COc1ccc(Cl)cc1NC(=O)CCS(=O)(=O)c1ccc(Br)cc1 | -65.8% (active)
Cc1cc(NC(=O)Cn2nc(C(F)(F)F)c3c2CCCC3)no1 | 31%
CCOc1ccccc1N(CC)C(=O)c1cc2ccc3cccnc3c2[nH]1 | 36.8%
O=C(CSc1ccsc1[N+](=O)[O-])N1CCCCC1 | 3.43%
COc1ccc(NC(=O)C2Cc3c(-c4cccc(NC(C)=O)c4)ccnc3O2)cc1OC (stereo unspecified) | -67.8% (active)
COc1ccc(NC(=O)c2cnc(Nc3ccc(C)c(Cl)c3)c3ccccc23)cc1OC | -10.9%
CC(C)n1ncc2c(C(=O)Nc3ccc(CC#N)cc3)cc(C3CC3)nc21 | 30.4%
CCSc1ncc(Cl)c(C(=O)Nc2c(C(=O)c3ccccc3)oc3ccccc23)n1 | 12.8%
CNS(=O)(=O)c1ccc(N2CCCC2=O)c([N+](=O)[O-])c1 | -21%
CCOC(=O)C1CN(S(=O)(=O)c2ccc(OC)cc2)c2cc(Cl)ccc2O1 (stereo unspecified) | -61.8% (active)
CN(Cc1ccccc1)c1ccc(-c2nc(-c3ccccc3)no2)cc1[N+](=O)[O-] | 22.8%
O=C(Nc1ccc(S(=O)(=O)N2CCOCC2)cc1)C1CCN(S(=O)(=O)c2ccc(Cl)cc2)CC1 | -78.5% (active)
COC(=O)c1ccc(CSc2nnc(N)s2)o1 | -25.6%
O=C(Nc1ccc(Br)cc1)c1ccc(Br)c(S(=O)(=O)NCc2ccccc2)c1 | -106% (active)
CCOC(=O)c1ccc(NC(=O)c2c(NCc3cccs3)sc3c2CCCC3)cc1 | -7.9%
Cc1c(C)n(Cc2ccc(Cl)cc2)c2ccc(C(=O)N3CCN(c4ccccc4F)CC3)cc12 | 0%
Cc1ccc(CS(=O)(=O)CCC(=O)NC2CC2)cc1 | -21.8%
Cn1c(=O)c2c(SCC(=O)NCC3CCCO3)nc(-c3ccccc3F)nc2n(C)c1=O (stereo unspecified) | -4.16%
Cc1ccc(CN2CCc3nc(N4CCN(C)CC4)ncc3C2)cc1 | -6.43%
CC1CCCN(c2cc3c(cc2F)c(=O)c(S(=O)(=O)c2cccc(Cl)c2)cn3Cc2ccccc2)C1 (stereo unspecified) | -26.5%
CCCCCn1nnnc1C1c2ccccc2C(=O)N1Cc1ccco1 (stereo unspecified) | -25.7%

Compound | activity change, negative = inhibition
CC(Nc1ccccc1)c1cccnc1 (stereo unspecified) | 4.97%
Cc1cc(C)cc(OCC(=O)OCC(=O)NC2CCCC2)c1 | 0%
C#CCOc1ccc(C2CC(=O)Nc3c2c(C)nn3-c2nc(C)cc(C)n2)cc1 (stereo unspecified) | -10.8%
Cc1n[nH]c(=O)c2c(NC(=O)CSc3ccccc3F)oc(C)c12 | -30.8%
Cc1cc(C)n(CCC(=O)N2CCN(S(=O)(=O)c3ccc(C)c(C)c3)CC2)n1 | -15.9%
Cc1ccc(S(=O)(=O)N2CCN(Cc3cccc(C)c3O)CC2)cc1 | -3.34%
COc1ccc(CCC(=O)NCc2ccc3c(c2)CCN3C(=O)c2ccc(F)cc2)cc1 | 15.1%
Cc1cc(C)cc(NC(=O)Cn2nc(N3CCN(c4ccccc4)CC3)ccc2=O)c1 | -10.6%
CC(=O)N1CCC(N(C(=O)Nc2ccc(Cl)cc2)C(C)C)CC1 | -34.8%
Cc1cn(C)c(CC(=O)NCc2ccccc2)c1C(=O)O | 16.2%
Cc1nn(C(=O)c2c(F)cccc2F)c(C)c1S(=O)(=O)N1CCOCC1 | 9.99%
COC(=O)C1=CN(c2c(C)cc(C)cc2C)C(N)=C(C#N)C1c1cccc(F)c1 (stereo unspecified) | -18.9%
COn1c(-c2ccc(Cl)cc2Cl)nc2ncccc21 | -63.6% (active)
Cc1ccc(C)c(S(=O)(=O)N2CCN(c3ncnc4sccc34)CC2)c1 | -96.6% (active)
O=C(Cn1cc(SCc2ccccc2)c2ccccc21)N1CCCCC1 | -27.6%
Cc1ccc2c(c1)c1ncnc(N3CCc4ccccc4C3)c1n2C | 110%
COc1cccc(NC(=O)C2C(c3ccccc3)C2(Cl)Cl)c1 (stereo unspecified) | -32.5%
CCCc1cc(=O)n2[nH]c(NCc3ccc(CC)cc3)nc2n1 | -6.39%
Cc1cccc(C(CC(=O)NCC2(c3ccccc3)CCCC2)c2ccccc2)c1O (stereo unspecified) | -38.6%
CCOC(=O)C(Cc1ccccc1)NC(=O)CCc1c(C)nc2c(c(C)nn2-c2ccc(C)c(C)c2)c1C (stereo unspecified) | 35.7%
COC(=O)c1ccccc1NC(=O)Cn1c(=O)cc(C)c2c(C)nn(-c3cccc(Cl)c3C)c21 | -6.78%
COc1cc(OC)cc(C(=O)N[C@H](C(=O)OCC(=O)NC(C)c2ccccc2)C(C)C)c1 (stereo partly specified) | -6.95%

Compound | activity change, negative = inhibition
O=C(Cn1nc(Cc2cccnc2)c2ccccc2c1=O)NCC1CCCO1 (stereo unspecified) | -1.61%
O=C(Nc1ccc2nc(SCCOc3ccccc3Cl)sc2c1)c1ccco1 | -70% (active)
CC(=O)Nc1cc(-c2ccc(N3CCN(C)CC3)cc2)cn2c(-c3cccc(C(=O)N(C)C)c3)cnc12 | 8.54%
COc1ccc(Cn2ccn(Cc3cccc(OC)c3)c(=O)c2=O)cc1 | 6.59%
CCn1cc(C(=O)OCC(=O)Nc2cccc(C)c2)c(=O)c2ccc(C)nc21 | 37.7%
Fc1ccccc1/C=N/Nc1cc(N2CCCCC2)ncn1 | 76.3%
Nc1nonc1-n1nnc(C(=O)N/N=C/c2cc(Br)ccc2O)c1CSC1=NCCS1 | -103% (active)
Cc1ccc2nc(C)c3c(c2c1)N(c1ccccc1)CC3 | -71.1% (active)
Cc1cc(C)cc(OC(C)C(=O)Nc2nc3c(s2)CCCC3)c1 (stereo unspecified) | -26.6%
CN(c1ccccc1)S(=O)(=O)c1cc(C(=O)Nc2nc3ccccc3[nH]2)ccc1Cl | -61.3% (active)
COc1cc(Cl)c(NC(=O)C(NS(=O)(=O)c2cccs2)C(C)C)c(OC)c1 (stereo unspecified) | -10.2%
Cc1cc(C)n(C(=O)c2ccc(C)c(S(=O)(=O)N3CCOCC3)c2)n1 | -11.1%
CC(C)c1nccn1S(=O)(=O)c1cc([N+](=O)[O-])ccc1Cl | -7.9%
O=S(=O)(NCCc1ccc(F)cc1)c1cccc2cccnc12 | -31.1%
COc1ccccc1CNC(=O)NCc1noc2ccc(C)cc12 | -4.73%
O=c1onc(-c2cccs2)n1Cc1ccccc1 | -71.3% (active)
COc1cc(OC)c(C2C=C(C(=O)O)Nc3ncnn32)cc1OC (stereo unspecified) | 6.4%
CCCCC(=O)OC1=CN(Cc2ccccc2)S(=O)(=O)c2ccccc21 | -6.62%
CCOC(=O)C1CCCN(S(=O)(=O)c2cc(-c3cc(C)no3)ccc2OC)C1 (stereo unspecified) | -10%
CCOCCCNC(=O)c1c(NC(=O)Cc2coc3ccc(C)cc23)sc2c1CCC2 | -5.35%
